Experimental data as given in PubChem BioAssay (NCATS).
Results filed as inconclusive are left out. Calls of active or inactive are those of the source. Calls follow the shape of the dose curve; as a rule, active = well fitted curve in the direction sought with a large enough effect; inconclusive = small, poorly fitted or top-dose-only effect, or another doubt; inactive = no such curve, though single readings can be large; an effect the other way counts as inactive or inconclusive. Where a SMILES comes first, the peptide text is derived from it.

Assays:
KB-3-1 = assay: Cytotoxic Profiling of Annotated Libraries Using Quantitative High-Throughput Screening (AID 1296008); details: Five cell lines viability, CellTiter-Glo ATP luminescence, 48-72 h; max response: active compounds read low; also: nearly all actives have a fitted effect of over 60% in size; as to max response: % is scaled to controls: 0 for no effect and ±100 for the full control effect
Method in brief: (§1)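 Cytotoxicity was measured as CellTiter-Glo ATP luminescence, read after 10 min at room temperature. Compound treatment of the cells lasted 48 or 72 hr at 37 degrees Celsius in a qHTS format.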

NIH3T3 [1] = assay: as above; details: Five cell lines viability, CellTiter-Glo ATP luminescence, 48-72 h; max response: active compounds read low
Method in brief: as §1

HACAT = assay: qHTS assay to identify novel small-molecules to repurpose for Merkel cell carcinoma treatment (AID 1296009); details: MCC and control cell lines, CellTiter-Glo viability, 72 h; at 44.8 µM (top of the series) unless noted; also: nearly all actives have a fitted effect of over 60% in size
Method in brief: (§2)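 After compound transfer in DMSO, plates were kept 72 hr at 37 degree celsius. Luminescent ATP signal from CellTiter-Glo served as viability measure, normalized against DMSO and no-cell controls.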

HEK293T [2] = assay: as above; details: MCC and control cell lines, CellTiter-Glo viability, 72 h; series mostly up to 44.8 µM
Method in brief: as §2

NIH3T3 [3] = assay: as above; details: MCC and control cell lines, CellTiter-Glo viability, 72 h; at 44.8 µM (top of the series) unless noted
Method in brief: as §2

C33A = assay: Primary qHTS to identify gynecologic anti-cancer compounds using libraries of approved drugs and bioactive compounds (AID 1345084); details: Gynecologic cancer cell panel viability, ATPlite luminescence, 48 h; series mostly up to 57.5 µM; also: % is scaled to controls: 0 for no effect and ±100 for the full control effect; nearly all actives have a fitted effect of over 55% in size
Method in brief: (§3)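 Five-concentration response, 48 h; readout is ATP-driven luciferase luminescence.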

CAOV3 = assay: as above; details: Gynecologic cancer cell panel viability, ATPlite luminescence, 48 h; series mostly up to 57.5 µM
Method in brief: as §3

CASKI = assay: as above; details: Gynecologic cancer cell panel viability, ATPlite luminescence, 48 h; series mostly up to 57.5 µM
Method in brief: as §3

Es-2 = assay: as above; details: Gynecologic cancer cell panel viability, ATPlite luminescence, 48 h; series mostly up to 57.5 µM
Method in brief: as §3

HeLa = assay: as above; details: Gynecologic cancer cell panel viability, ATPlite luminescence, 48 h; series mostly up to 57.5 µM
Method in brief: as §3

Hek293T [4] = assay: as above; details: Gynecologic cancer cell panel viability, ATPlite luminescence, 48 h, control line for the selectivity index; series mostly up to 57.5 µM
Method in brief: as §3

JEG-3 = assay: as above; details: Gynecologic cancer cell panel viability, ATPlite luminescence, 48 h; series mostly up to 57.5 µM
Method in brief: as §3

OV90 = assay: as above; details: Gynecologic cancer cell panel viability, ATPlite luminescence, 48 h; series mostly up to 57.5 µM
Method in brief: as §3

PA-1 = assay: as above; details: Gynecologic cancer cell panel viability, ATPlite luminescence, 48 h; series mostly up to 57.5 µM
Method in brief: as §3

COc1cc(/C=C/CO)ccc1O[C@@H]1O[C@H](CO)[C@@H](O)[C@H](O)[C@H]1O
inactive: max response (KB-3-1) 9.42% | outcome (NIH3T3 [1]) | outcome (HACAT) | Potency (HEK293T [2]) | outcome (NIH3T3 [3]) | Potency (C33A) | Potency (CAOV3) | Potency (CASKI) | Potency (Es-2) | Potency (HeLa) | Potency (Hek293T [4]) | Potency (JEG-3) | Potency (OV90) | Potency (PA-1)

C=C1CCC2(OC1)OC1CC3C4CC=C5CC(O)CC(O[C@@H]6OC[C@@H](O)[C@H](O)[C@H]6O)C5(C)C4CCC3(C)C1(O)C2C (stereo partly drawn)
inactive: max response (KB-3-1) -0.359% | outcome (NIH3T3 [1]) | outcome (HACAT) inactive [at 17.4 µM] | Potency (HEK293T [2]) | outcome (NIH3T3 [3]) inactive [at 17.4 µM] | Potency (C33A) | Potency (CAOV3) | Potency (CASKI) | Potency (Es-2) | Potency (HeLa) | Potency (Hek293T [4]) | Potency (JEG-3) | Potency (OV90) | Potency (PA-1)

O=C1N(CC2CCCCN2)CCN1c1ccccc1 (stereo not drawn)
inactive: outcome (KB-3-1) | outcome (NIH3T3 [1]) | outcome (HACAT) inactive; activator | Potency (HEK293T [2]) | outcome (NIH3T3 [3]) | Potency (C33A) | Potency (CAOV3) | Potency (CASKI) | Potency (Es-2) | Potency (HeLa) | Potency (Hek293T [4]) | Potency (JEG-3) | Potency (OV90) | Potency (PA-1)

Cc1nnc(C(C)C)n1C1CC2CCC(C1)N2CC[C@H](NC(=O)C1CCC(F)(F)CC1)c1ccccc1 (stereo partly drawn)
inactive: max response (KB-3-1) -4.91% | outcome (NIH3T3 [1]) | outcome (HACAT) | Potency (HEK293T [2]) | outcome (NIH3T3 [3]) | Potency (C33A) | Potency (CAOV3) | Potency (CASKI) | Potency (Es-2) | Potency (HeLa) | Potency (Hek293T [4]) | Potency (JEG-3) | Potency (OV90) | Potency (PA-1)

COc1ccccc1[C@@H]1C2=C(CC(C)(C)CC2=O)Nc2n[nH]c(C(F)(F)F)c21
inactive: outcome (KB-3-1) | outcome (NIH3T3 [1]) | outcome (HACAT) | Potency (HEK293T [2]) | outcome (NIH3T3 [3]) | Potency (C33A) | Potency (CAOV3) | Potency (CASKI) | Potency (Es-2) | Potency (HeLa) | Potency (Hek293T [4]) | Potency (JEG-3) | Potency (OV90) | Potency (PA-1)

C[C@@H](O)[C@H](N)C(=O)N1CCC[C@H]1C(=O)N1CCC[C@H]1C(=O)N[C@H](C(N)=O)[C@@H](C)O (H-TPPT-NH2)
inactive: outcome (KB-3-1) | outcome (NIH3T3 [1]) | outcome (HACAT) inactive [at 9.27 µM] | outcome (HEK293T [2]) inactive [at 9.27 µM] | outcome (NIH3T3 [3]) inactive [at 9.27 µM] | activity change, negative = cytotoxicity (C33A) 10.5% [at 11.6 µM] | activity change, negative = cytotoxicity (CAOV3) 3.79% [at 11.6 µM] | activity change, negative = cytotoxicity (CASKI) 7.08% [at 11.6 µM] | activity change, negative = cytotoxicity (Es-2) -3.74% [at 11.6 µM] | activity change, negative = cytotoxicity (HeLa) 8.64% [at 11.6 µM] | activity change, negative = cytotoxicity (Hek293T [4]) 17.1% [at 11.6 µM] | activity change, negative = cytotoxicity (JEG-3) -0.985% [at 11.6 µM] | activity change, negative = cytotoxicity (OV90) -0.207% [at 11.6 µM] | activity change, negative = cytotoxicity (PA-1) -4.12% [at 11.6 µM]

O=C(/C=C/c1ccc(O)cc1)OC[C@]12O[C@H]1[C@@H](O)[C@@H]1C=CO[C@@H](O[C@@H]3O[C@H](CO)[C@@H](O)[C@H](O)[C@H]3O)[C@@H]12
inactive: max response (KB-3-1) 8.48% | outcome (NIH3T3 [1]) | outcome (HACAT) inactive [at 17.4 µM] | Potency (HEK293T [2]) | outcome (NIH3T3 [3]) inactive [at 17.4 µM] | Potency (C33A) | Potency (CAOV3) | Potency (CASKI) | Potency (Es-2) | Potency (HeLa) | Potency (Hek293T [4]) | Potency (JEG-3) | Potency (OV90) | Potency (PA-1)

CC(=O)OCC(=O)O[C@@H]1[C@H]2[C@@H](OC(=O)c3ccccc3)[C@@H](C)C[C@]2(O)[C@H](OC(C)=O)C2(C)[C@H]3CC(C)(C)C(=O)[C@@H]3CC1(OC(C)=O)[C@@H]2OC(C)=O (stereo partly drawn)
inactive: max response (KB-3-1) 9.67% | outcome (NIH3T3 [1]) | outcome (HACAT) inactive [at 17.4 µM] | Potency (HEK293T [2]) | outcome (NIH3T3 [3]) inactive [at 17.4 µM] | Potency (C33A) | Potency (CAOV3) | Potency (CASKI) | Potency (Es-2) | Potency (HeLa) | Potency (Hek293T [4]) | Potency (JEG-3) | Potency (OV90) | Potency (PA-1)

CC1(C)CCCC2(C)C3=C(C(=O)OC3O)C(O)CC12 (stereo not drawn)
inactive: max response (KB-3-1) 2.72% | outcome (NIH3T3 [1]) | outcome (HACAT) | Potency (HEK293T [2]) | outcome (NIH3T3 [3]) | Potency (C33A) | Potency (CAOV3) | Potency (CASKI) | Potency (Es-2) | Potency (HeLa) | Potency (Hek293T [4]) | Potency (JEG-3) | Potency (OV90) | Potency (PA-1)

CC1(CO)CC2C(O)C(=O)C3(CO)CC3(C)C2C1 (stereo not drawn)
inactive: max response (KB-3-1) 2.2% | outcome (NIH3T3 [1]) | outcome (HACAT) | Potency (HEK293T [2]) | outcome (NIH3T3 [3]) | Potency (C33A) | Potency (CAOV3) | Potency (CASKI) | Potency (Es-2) | Potency (HeLa) | Potency (Hek293T [4]) | Potency (JEG-3) | Potency (OV90) | Potency (PA-1)

CC(=O)OC1C(O)C(C)=C(CCC(C)CC(=O)O)C2(C)CCCC(C)(C)C12 (stereo not drawn)
inactive: max response (KB-3-1) 0.797% | outcome (NIH3T3 [1]) | outcome (HACAT) | Potency (HEK293T [2]) | outcome (NIH3T3 [3]) | Potency (C33A) | Potency (CAOV3) | Potency (CASKI) | Potency (Es-2) | Potency (HeLa) | Potency (Hek293T [4]) | Potency (JEG-3) | Potency (OV90) | Potency (PA-1)

COC(=O)C1=COC(OC2OC(CO)C(O)C(O)C2O)C2C1CC(OC(=O)C(O)CC(=O)O)C2C (stereo not drawn)
inactive: outcome (KB-3-1) | outcome (NIH3T3 [1]) | outcome (HACAT) inactive [at 17.4 µM] | Potency (HEK293T [2]) | outcome (NIH3T3 [3]) inactive [at 17.4 µM] | Potency (C33A) | Potency (CAOV3) | Potency (CASKI) | Potency (Es-2) | Potency (HeLa) | Potency (Hek293T [4]) | Potency (JEG-3) | Potency (OV90) | Potency (PA-1)
